The record followed here is ChEMBL document CHEMBL1961873, “Compounds: GSK PKIS; Assays: Nanosyn kinase panel” (2012).

Assay [1] has as its target Protein kinase C gamma type (Homo sapiens) (UniProt P05129). As to conditions: at 1 µM.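 Further: each value is an averaged percent inhibition of the enzyme.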
Assay [2] deals with T1, Protein kinase C iota type (Homo sapiens) (UniProt P41743).
T1 sequence (whole entry): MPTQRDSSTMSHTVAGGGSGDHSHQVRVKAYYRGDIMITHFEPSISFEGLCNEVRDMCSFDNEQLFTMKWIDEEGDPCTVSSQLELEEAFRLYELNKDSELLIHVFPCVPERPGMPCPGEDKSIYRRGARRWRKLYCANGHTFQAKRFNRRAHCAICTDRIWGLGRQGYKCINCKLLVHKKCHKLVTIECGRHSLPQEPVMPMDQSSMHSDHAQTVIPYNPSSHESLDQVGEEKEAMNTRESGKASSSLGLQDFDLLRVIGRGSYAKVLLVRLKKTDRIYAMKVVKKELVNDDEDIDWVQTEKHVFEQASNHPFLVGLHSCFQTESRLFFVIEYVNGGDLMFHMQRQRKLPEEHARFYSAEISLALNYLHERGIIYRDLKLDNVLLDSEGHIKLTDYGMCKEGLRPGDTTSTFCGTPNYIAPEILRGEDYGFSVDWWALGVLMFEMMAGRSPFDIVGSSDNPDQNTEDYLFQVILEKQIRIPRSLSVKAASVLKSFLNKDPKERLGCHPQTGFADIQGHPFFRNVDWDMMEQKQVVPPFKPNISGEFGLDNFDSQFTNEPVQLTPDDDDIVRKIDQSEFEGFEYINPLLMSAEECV
The note with it: at 0.1 µM.

Assay [3] deals with T1, Protein kinase C iota type (Homo sapiens). As to conditions: at 1 µM.
Assay [4] deals with Protein kinase C theta type (Homo sapiens) (UniProt Q04759). The note with it: at 0.1 µM.
Protein kinase C theta type (Homo sapiens), sequence (Q04759 whole entry, looked up): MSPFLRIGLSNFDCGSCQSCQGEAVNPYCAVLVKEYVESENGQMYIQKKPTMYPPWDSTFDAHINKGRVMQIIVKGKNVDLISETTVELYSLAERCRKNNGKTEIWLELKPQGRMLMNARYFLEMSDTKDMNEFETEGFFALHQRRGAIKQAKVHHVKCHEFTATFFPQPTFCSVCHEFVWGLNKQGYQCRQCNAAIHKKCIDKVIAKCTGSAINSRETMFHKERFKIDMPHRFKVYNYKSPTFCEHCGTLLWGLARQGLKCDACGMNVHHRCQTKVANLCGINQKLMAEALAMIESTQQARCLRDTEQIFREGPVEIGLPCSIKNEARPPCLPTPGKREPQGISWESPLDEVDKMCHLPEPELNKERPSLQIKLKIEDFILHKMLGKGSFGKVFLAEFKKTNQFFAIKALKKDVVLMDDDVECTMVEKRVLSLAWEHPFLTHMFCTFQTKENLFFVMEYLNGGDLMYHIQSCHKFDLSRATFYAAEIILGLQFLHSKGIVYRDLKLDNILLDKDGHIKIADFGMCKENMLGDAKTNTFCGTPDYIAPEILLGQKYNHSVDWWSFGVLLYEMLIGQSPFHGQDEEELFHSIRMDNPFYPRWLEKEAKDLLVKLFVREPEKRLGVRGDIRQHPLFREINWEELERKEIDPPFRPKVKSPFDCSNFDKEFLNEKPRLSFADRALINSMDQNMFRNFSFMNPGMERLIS
The target is the same in assay [5]. The note with it: at 1 µM.
For assay [6], the target named is Protein kinase C beta type (Homo sapiens) (UniProt P05771). The note with it: at 0.1 µM.
Protein kinase C beta type (Homo sapiens), sequence (P05771 2-671 limits assumed): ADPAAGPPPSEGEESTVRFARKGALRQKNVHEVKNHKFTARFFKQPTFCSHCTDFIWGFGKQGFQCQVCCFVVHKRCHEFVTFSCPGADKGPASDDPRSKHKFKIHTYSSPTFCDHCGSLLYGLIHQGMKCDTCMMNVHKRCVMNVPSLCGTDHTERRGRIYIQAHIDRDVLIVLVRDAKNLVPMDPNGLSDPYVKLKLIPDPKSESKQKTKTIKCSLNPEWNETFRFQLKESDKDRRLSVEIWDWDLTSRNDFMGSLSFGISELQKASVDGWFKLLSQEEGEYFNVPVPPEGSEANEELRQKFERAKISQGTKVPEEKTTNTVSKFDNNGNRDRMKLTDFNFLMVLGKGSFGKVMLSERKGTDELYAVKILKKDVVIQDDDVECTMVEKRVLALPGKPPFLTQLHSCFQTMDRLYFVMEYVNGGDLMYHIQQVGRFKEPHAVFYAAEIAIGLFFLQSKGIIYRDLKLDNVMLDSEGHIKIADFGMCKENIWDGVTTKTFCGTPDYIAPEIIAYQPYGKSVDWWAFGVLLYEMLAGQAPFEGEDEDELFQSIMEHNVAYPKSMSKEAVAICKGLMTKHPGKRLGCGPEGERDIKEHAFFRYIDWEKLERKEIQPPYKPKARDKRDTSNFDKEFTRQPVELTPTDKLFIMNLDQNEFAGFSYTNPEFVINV
Assay [7] shares this target. The note with it: at 1 µM.
Assay [8] concerns the target T2, Serine/threonine-protein kinase D1 (Homo sapiens) (UniProt Q15139).
T2 sequence (whole entry): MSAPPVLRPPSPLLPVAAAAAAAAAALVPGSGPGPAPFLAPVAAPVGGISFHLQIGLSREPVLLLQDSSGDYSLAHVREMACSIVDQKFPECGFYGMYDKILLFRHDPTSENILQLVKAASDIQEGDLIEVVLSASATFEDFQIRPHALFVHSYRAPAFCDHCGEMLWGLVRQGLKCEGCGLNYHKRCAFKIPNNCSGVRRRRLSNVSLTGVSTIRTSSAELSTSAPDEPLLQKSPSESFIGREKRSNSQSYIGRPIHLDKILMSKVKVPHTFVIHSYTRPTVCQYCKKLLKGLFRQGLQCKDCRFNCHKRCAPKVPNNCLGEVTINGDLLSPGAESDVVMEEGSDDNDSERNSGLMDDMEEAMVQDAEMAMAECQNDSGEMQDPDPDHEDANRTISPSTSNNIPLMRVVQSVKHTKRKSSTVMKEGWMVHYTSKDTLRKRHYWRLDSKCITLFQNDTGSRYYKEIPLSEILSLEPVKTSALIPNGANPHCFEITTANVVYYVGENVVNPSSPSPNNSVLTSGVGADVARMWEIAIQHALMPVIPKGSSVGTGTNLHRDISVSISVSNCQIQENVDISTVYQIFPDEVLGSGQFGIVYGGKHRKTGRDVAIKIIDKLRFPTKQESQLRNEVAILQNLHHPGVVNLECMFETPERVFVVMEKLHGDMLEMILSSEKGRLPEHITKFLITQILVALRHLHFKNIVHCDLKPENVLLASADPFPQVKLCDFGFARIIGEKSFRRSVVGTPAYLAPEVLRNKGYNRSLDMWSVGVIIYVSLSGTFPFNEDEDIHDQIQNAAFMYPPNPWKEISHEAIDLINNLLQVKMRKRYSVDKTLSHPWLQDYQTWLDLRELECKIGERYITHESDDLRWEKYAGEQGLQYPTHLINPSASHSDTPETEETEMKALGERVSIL
The note with it: at 0.1 µM.

Assay [9] has as its target T2, Serine/threonine-protein kinase D1 (Homo sapiens). The note with it: at 1 µM.
The target of assay [10] is T3, Serine/threonine-protein kinase D2 (Homo sapiens) (UniProt Q9BZL6).
T3 sequence (whole entry): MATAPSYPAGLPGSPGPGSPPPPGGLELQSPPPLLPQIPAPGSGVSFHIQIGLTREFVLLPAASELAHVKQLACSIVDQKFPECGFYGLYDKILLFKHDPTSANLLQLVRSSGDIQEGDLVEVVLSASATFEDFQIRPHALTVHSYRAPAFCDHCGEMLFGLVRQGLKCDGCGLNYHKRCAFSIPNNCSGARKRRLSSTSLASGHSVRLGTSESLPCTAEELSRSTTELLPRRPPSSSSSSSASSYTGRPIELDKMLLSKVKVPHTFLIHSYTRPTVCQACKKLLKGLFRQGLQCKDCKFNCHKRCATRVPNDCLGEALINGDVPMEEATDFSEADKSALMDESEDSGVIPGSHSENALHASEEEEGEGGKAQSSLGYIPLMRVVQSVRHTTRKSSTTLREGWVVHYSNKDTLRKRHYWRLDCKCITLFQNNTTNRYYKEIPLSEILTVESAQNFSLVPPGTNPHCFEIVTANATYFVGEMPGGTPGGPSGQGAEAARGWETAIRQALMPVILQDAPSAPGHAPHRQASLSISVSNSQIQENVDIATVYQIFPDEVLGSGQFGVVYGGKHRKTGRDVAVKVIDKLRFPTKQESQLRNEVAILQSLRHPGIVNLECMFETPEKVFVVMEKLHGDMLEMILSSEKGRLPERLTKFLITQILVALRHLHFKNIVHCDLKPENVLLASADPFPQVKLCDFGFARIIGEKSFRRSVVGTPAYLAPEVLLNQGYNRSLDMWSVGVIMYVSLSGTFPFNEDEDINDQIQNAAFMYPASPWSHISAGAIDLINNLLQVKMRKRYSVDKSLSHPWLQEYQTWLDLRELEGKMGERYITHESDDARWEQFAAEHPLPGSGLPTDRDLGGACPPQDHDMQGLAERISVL
As to conditions: at 0.1 µM.

In assay [11] the target is T3, Serine/threonine-protein kinase D2 (Homo sapiens). As to conditions: at 1 µM.
The target of assay [12] is T4, Serine/threonine-protein kinase D3 (Homo sapiens) (UniProt O94806).
T4 sequence (whole entry): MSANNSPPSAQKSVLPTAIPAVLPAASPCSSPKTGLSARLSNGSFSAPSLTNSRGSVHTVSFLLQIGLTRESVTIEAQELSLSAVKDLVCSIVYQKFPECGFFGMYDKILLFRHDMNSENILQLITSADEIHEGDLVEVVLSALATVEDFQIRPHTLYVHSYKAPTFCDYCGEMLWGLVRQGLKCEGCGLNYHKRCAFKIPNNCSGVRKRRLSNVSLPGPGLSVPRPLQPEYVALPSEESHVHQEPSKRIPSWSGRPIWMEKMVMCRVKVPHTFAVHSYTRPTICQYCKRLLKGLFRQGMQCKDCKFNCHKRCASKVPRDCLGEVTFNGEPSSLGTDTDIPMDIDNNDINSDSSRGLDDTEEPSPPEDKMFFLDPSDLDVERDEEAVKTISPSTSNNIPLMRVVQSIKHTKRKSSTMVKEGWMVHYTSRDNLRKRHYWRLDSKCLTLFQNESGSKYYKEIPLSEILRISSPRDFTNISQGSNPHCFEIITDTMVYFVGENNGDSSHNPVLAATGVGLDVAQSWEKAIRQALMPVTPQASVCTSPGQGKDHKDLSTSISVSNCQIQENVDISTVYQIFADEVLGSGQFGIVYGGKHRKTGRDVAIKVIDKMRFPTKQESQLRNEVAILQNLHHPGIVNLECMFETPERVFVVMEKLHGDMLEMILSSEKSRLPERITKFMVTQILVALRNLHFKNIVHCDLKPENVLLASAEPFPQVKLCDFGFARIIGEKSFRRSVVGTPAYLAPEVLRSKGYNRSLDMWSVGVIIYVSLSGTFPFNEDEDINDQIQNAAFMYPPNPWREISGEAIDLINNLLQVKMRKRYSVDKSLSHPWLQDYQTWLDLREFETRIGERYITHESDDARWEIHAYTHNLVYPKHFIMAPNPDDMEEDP
As to conditions: at 0.1 µM.

The target in assay [13] is T4, Serine/threonine-protein kinase D3 (Homo sapiens). As to conditions: at 1 µM.
The target in assay [14] is T5, cGMP-dependent protein kinase 1 (Homo sapiens) (UniProt Q13976).
T5 sequence (whole entry): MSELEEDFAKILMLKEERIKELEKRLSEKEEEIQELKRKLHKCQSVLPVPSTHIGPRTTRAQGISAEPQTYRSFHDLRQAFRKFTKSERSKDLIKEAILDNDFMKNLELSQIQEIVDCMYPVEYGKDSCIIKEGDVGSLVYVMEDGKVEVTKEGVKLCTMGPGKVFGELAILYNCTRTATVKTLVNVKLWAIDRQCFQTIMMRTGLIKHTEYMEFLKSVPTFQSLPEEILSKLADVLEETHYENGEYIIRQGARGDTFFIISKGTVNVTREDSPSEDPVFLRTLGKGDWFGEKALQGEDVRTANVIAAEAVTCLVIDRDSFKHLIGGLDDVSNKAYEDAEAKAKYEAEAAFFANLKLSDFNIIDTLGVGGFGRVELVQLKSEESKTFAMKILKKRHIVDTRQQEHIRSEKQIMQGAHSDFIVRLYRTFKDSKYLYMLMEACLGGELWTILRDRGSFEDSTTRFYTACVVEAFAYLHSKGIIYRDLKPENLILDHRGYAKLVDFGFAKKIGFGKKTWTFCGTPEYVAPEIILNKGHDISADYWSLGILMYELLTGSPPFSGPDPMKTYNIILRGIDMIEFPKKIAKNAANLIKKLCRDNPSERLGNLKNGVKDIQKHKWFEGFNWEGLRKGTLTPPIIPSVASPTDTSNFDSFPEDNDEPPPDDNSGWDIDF
As to conditions: at 0.1 µM.

The target in assay [15] is T5, cGMP-dependent protein kinase 1 (Homo sapiens). As to conditions: at 1 µM.
Assay [16] addresses T6, cGMP-dependent protein kinase 2 (Homo sapiens) (UniProt Q13237).
T6 sequence (whole entry): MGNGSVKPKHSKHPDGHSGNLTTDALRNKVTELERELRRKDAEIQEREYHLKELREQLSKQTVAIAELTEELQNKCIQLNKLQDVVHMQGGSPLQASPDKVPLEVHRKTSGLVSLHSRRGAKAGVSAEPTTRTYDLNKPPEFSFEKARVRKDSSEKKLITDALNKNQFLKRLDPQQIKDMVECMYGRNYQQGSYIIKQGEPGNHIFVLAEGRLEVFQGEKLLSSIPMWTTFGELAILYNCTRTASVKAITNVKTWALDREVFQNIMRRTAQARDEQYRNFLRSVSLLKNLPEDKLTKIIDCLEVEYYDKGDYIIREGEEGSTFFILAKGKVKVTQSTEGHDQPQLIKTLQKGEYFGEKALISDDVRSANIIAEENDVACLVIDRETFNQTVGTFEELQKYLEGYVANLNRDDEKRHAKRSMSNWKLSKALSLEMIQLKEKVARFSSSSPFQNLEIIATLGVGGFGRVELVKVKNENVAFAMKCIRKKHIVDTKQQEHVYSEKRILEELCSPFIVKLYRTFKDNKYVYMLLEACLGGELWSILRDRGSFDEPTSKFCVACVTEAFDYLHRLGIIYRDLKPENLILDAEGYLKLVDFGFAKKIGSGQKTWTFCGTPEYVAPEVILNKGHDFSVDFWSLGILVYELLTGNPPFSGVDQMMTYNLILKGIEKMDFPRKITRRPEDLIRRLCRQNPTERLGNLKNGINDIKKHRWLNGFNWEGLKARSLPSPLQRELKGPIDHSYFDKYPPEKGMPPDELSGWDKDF
As to conditions: at 0.1 µM.

In assay [17] the target is T6, cGMP-dependent protein kinase 2 (Homo sapiens). The note with it: at 1 µM.
The target of assay [18] is T7, cAMP-dependent protein kinase catalytic subunit PRKX (Homo sapiens) (UniProt P51817).
T7 sequence (whole entry): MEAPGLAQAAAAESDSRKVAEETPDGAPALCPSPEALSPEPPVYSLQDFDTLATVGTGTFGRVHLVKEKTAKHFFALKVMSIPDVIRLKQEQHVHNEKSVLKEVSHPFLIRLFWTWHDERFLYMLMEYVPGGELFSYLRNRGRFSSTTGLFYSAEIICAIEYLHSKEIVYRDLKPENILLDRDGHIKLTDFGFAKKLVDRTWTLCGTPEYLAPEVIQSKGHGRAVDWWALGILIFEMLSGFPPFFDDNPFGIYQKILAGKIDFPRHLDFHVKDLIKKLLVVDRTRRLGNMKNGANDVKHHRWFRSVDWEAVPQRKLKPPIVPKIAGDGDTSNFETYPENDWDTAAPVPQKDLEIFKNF
As to conditions: at 0.1 µM.

For assay [19], the target named is T7, cAMP-dependent protein kinase catalytic subunit PRKX (Homo sapiens). The note with it: at 1 µM.
The target of assay [20] is Rho-associated protein kinase 1 (Homo sapiens) (UniProt Q13464). As to conditions: at 0.1 µM.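 Further: values are mean percent inhibition of ROCK1.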
Rho-associated protein kinase 1 (Homo sapiens), sequence (Q13464 2-1354 limits assumed): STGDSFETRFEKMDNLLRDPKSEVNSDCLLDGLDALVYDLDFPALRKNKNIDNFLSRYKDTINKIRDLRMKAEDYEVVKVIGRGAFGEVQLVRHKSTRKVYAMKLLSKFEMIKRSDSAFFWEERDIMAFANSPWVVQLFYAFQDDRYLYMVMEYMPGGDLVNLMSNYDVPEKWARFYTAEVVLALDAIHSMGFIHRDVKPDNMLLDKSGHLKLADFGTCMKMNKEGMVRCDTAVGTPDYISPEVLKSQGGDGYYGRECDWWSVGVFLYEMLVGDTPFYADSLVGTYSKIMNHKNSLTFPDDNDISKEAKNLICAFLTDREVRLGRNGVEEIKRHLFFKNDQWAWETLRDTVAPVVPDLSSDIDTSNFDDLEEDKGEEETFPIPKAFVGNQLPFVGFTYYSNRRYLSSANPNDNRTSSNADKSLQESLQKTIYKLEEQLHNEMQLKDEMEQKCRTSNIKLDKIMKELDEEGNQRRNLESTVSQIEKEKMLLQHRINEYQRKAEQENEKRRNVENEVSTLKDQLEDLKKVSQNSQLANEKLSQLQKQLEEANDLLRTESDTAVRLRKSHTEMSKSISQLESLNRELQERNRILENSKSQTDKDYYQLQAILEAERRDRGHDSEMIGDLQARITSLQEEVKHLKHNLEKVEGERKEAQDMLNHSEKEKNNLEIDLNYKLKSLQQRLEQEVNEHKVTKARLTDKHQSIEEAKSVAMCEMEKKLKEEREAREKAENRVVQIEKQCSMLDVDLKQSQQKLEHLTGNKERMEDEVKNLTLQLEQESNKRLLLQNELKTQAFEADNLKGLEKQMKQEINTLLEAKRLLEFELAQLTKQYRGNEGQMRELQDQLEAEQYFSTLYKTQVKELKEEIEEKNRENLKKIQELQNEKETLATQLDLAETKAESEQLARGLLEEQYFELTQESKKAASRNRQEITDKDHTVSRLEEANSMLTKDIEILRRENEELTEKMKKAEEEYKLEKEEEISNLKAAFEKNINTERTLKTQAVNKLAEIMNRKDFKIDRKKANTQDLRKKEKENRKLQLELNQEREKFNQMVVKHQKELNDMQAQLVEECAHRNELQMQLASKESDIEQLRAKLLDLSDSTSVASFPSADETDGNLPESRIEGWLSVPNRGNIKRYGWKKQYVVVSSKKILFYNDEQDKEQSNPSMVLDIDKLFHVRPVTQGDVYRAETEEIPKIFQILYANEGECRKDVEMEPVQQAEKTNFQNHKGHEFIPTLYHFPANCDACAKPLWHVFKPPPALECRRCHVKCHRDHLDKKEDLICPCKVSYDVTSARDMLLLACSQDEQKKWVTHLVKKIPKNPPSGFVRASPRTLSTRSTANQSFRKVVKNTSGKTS

As to `C/C(Nc1ccc(S(N)(=O)=O)cc1)=C1/C(=O)Nc2ccccc21`, the inhibition in assay [1] was 2.57%; in assay [2], -0.37%; in assay [3] it was 0.02%; in [4], -0.23%; in assay [5] it was 3.24%; in [6] it was -0.77%. Moreover, the inhibition in assay [7] was 1.28%; in [8] it was 0.51%; in [9] it was 15.9%; in assay [10], 0.69%; in assay [11] it was 11.3%; in assay [12], -0.08%. The inhibition in [13] is 9.13%; in assay [14] it was 0.96%; in [15], 3.66%; in assay [16] it was 0.21%; in assay [17], 8.25%; in assay [18] it was 1.97%. Besides, the inhibition is 4.84% in assay [19] and 2.38% in assay [20].

Turning to `Fc1ccc(-c2ncn(C3CCNCC3)c2-c2ccnc(Oc3ccc4c(c3)OCO4)n2)cc1`, the inhibition was 6.16% in assay [1]; 4.45% in assay [2]; 4.29% in assay [3]; 3.38% in [4]; 3.39% in assay [5]; 1.38% in assay [6]. Further, the inhibition in [7] turned out to be 5.69%; in [8] it was 4.85%; in assay [9] it was 12.4%; in [10], 5.35%; in assay [11], 9.53%; in [12], 5.01%. Also, the inhibition came to 9.26% in [13]; 2.62% in [14]; 2.47% in assay [15]; 3.43% in [16]; 2.62% in [17]; 1.9% in assay [18]. In addition, the results for the inhibition in assay [19] and in assay [20] were 2.4% and 2.94%, respectively.
